Data from PubChem BioAssay AID1159580 (chemical genetic matrix, 2015).
Several values for one entry are separate records, joined by “and”; a condition that tells them apart may be missing. Equal entries are not always repeated. Among all 5,500 compounds or so, about 2,000 (36%) were called active. Inconclusive results (about 18%) are left out. Rule as the data show it: active = normalized growth mostly below about 0.91 (no sharp cut-off); inconclusive = no clear call, values can overlap the other calls; inactive = mostly above about 0.92. The list shows a part of the results.

Assay: chemical genetic growth profiling, strain panel (AID 1159580);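 also: tested at 20 µM; growth read once vehicle control cultures reached saturation at 30 °C; 1 = growth at the plate median or of vehicle wells; lower values mean less growth of the strain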
Settings: S. cerevisiae deletion strains, growth OD

Measured: normalized growth

NC(=O)c1cc([N+](=O)[O-])cc([N+](=O)[O-])c1
active: locus YDR137W, strain rgp1, hits give low values 1.25 [resistant] | locus YDR195W, strain ref2 0.78 | locus YDR392W, strain spt3, hits give low values 0.633 | locus YER155C, strain BEM2 (second series), hits give low values 0.788
inactive: locus YAL021C, strain ccr4, hits give low values 1.03 | locus YAL026C, strain drs2, hits give low values 0.962 | locus YAL030W, strain snc1, hits give low values 1.01 | locus YBL061C, strain skt5, hits give low values 1.02 | locus YBR009C, strain hhf1, hits give low values 0.972 | locus YBR021W, strain FUR4, hits give low values 0.99 | locus YBR023C, strain chs3, hits give low values 1.02 | locus YBR171W, strain sec66, hits give low values 1.04 | locus YBR229C, strain ROT2, hits give low values 1.02 | locus YBR231C, strain swc5, hits give low values 0.991 | locus YBR279W, strain paf1, hits give low values 1.03 | locus YCL011C, strain gbp2, hits give low values 1.02 | locus YCL016C, strain dcc1, hits give low values 1.05 | locus YCL029C, strain bik1, hits give low values 0.983 | locus YCL061C, strain MRC1, hits give low values 1.01 | locus YCL069W, strain vba3, hits give low values 1.02 | locus YCR088W, strain abp1, hits give low values 1.02 | locus YDL005C, strain med2, hits give low values 1.03 | locus YDL035C, strain GPR1, hits give low values 0.992 | locus YDL040C, strain nat1, hits give low values 1.01 | locus YDL074C, strain BRE1, hits give low values 0.986 | locus YDL101C, strain DUN1, hits give low values 0.989 | locus YDL134C, strain PPH21, hits give low values 1.01 | locus YDL185W, strain tfp1, hits give low values 0.974 | locus YDL192W, strain arf1, hits give low values 0.986 | locus YDR001C, strain nth1, hits give low values 1.01 | locus YDR069C, strain doa4, hits give low values 0.979 | locus YDR101C, strain arx1, hits give low values 0.982 | locus YDR159W, strain sac3, hits give low values 1.04 | locus YDR162C, strain NBP2, hits give low values 0.992 | locus YDR297W, strain sur2, hits give low values 1 | locus YDR318W, strain mcm21, hits give low values 0.974 | locus YDR334W, strain swr1, hits give low values 1.03 | locus YDR335W, strain msn5, hits give low values 1.02 | locus YDR388W, hits give low values 0.996 | locus YDR502C, strain sam2, hits give low values 0.983 | locus YEL003W, strain gim4, hits give low values 0.961 | locus YEL037C, strain rad23, hits give low values 1.01 | locus YEL061C, strain CIN8 (second series), hits give low values 1.02 | locus YEL061C, strain CIN8, hits give low values 1.01 | locus YER015W, strain faa2, hits give low values 1.02 | locus YER016W, strain bim1, hits give low values 0.999 | locus YER110C, hits give low values 0.979 | locus YER111C, strain swi4, hits give low values 1.04 | locus YER155C, strain BEM2, hits give low values 1.01 | locus YER167W, strain BCK2, hits give low values 1.02 | locus YFR010W, strain ubp6, hits give low values 0.995 | locus YGL078C, strain dbp3, hits give low values 0.995 | locus YGL086W, strain mad1, hits give low values 0.968 | locus YGL167C, strain pmr1, hits give low values 1.02 | locus YGL173C, strain kem1, hits give low values 1.01 | locus YGL227W, strain vid30, hits give low values 1.02 | locus YGL240W, strain doc1, hits give low values 0.969 | locus YGL248W, strain PDE1, hits give low values 1.02 | locus YGL253W, strain hxk2, hits give low values 0.994 | locus YGR078C, strain PAC10, hits give low values 1 | locus YGR135W, strain pre9, hits give low values 0.978 | locus YGR252W, strain gcn5, hits give low values 0.906 | locus YHR013C, strain ard1, hits give low values 1.09 | locus YHR027C, strain rpn1, hits give low values 0.997 | locus YHR030C, strain SLT2, hits give low values 1.02 and 0.959 | locus YHR079C, strain IRE1 (second series), hits give low values 0.996 | locus YHR079C, strain IRE1, hits give low values 0.955 | locus YHR094C, strain hxt1, hits give low values 0.954 | locus YHR129C, strain ARP1, hits give low values 1.02 | locus YHR142W, strain chs7, hits give low values 1.01 | locus YHR200W, strain rpn10, hits give low values 0.997 | locus YIL066C, strain RNR3, hits give low values 1.01 | locus YIL073C, strain SPO22, hits give low values 0.993 | locus YIL125W, strain kgd1, hits give low values 1 | locus YIR030C, strain dcg1, hits give low values 1 | locus YJL092W, strain hpr5, hits give low values 1.02 | locus YJL095W, strain BCK1 (second series), hits give low values 1.01 | locus YJL095W, strain BCK1, hits give low values 0.994 and 0.966 | locus YJL115W, strain asf1, hits give low values 1.02 | locus YJL129C, strain trk1, hits give low values 1.1 | locus YJL134W, strain LCB3, hits give low values 1.01 | locus YJL154C, strain vps35, hits give low values 1.03 | locus YJL164C, strain tpk1, hits give low values 0.977 | locus YJL166W, strain qcr8, hits give low values 1 | locus YJL168C, strain set2, hits give low values 0.997 | locus YJL187C, strain SWE1 (second series), hits give low values 1.01 | locus YJL187C, strain SWE1, hits give low values 1.03 | locus YJR043C, strain POL32, hits give low values 0.967 | locus YJR066W, strain TOR1, hits give low values 0.918
